Screens deposited in PubChem BioAssay by National Center for Advancing Translational Sciences (NCATS).
ALDH1A1 inh – inhibitors of human aldehyde dehydrogenase 1A1; Purified ALDH1A1, NADH fluorescence, propionaldehyde substrate; P00352; 7.3% of 220,000 active; Potency, µM (top dose mostly 75.3 µM), without a hit: at the highest dose activity, negative = inhibition, usual class: inhibitors; AID 1030; active means well fitted inhibition curve with a large enough effect, not every such curve was filed as active; inconclusive means small, poorly fitted or top-dose-only effect, or another doubt; inactive means no such curve, though single readings can be large or run the other way;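 further: potency means the concentration at half of the fitted maximal effect; plate controls were no enzyme wells and a reference inhibitor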
GLA spleen mod – alpha-galactosidase A (human) modulation; human spleen homogenate, 4MU-alpha-Gal fluorescence, 40 min; 0.008% of 240,000 active; Potency, µM (highest dose often 80 µM), for inactives: at the highest dose activity change, negative = inhibition, most hits filed as inhibitors; P06280;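 further: potency means the concentration at half of the fitted maximal effect; 0% = enzyme with vehicle and -100% = no enzyme basal signal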
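Inhibition or activation of alpha-galactosidase in human spleen homogenate is scored by 4-MU fluorescence after 40 min at 37C, pH 5.0, with 1 mM substrate. AC50s come from concentration-response fitted to the Hill equation.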
GLA inh pH 4.5 – alpha-galactosidase A (human) inhibition, pH 4.5 | P06280 | purified enzyme, 4-MU-alpha-Gal fluorescence, pH 4.5 | activity change, negative = inhibition, % at 105 µM | 230,000 tested, under 10 active;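 further: 0% = full activity with enzyme and -100% = basal without enzyme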
Target sequence (P06280 whole entry, looked up): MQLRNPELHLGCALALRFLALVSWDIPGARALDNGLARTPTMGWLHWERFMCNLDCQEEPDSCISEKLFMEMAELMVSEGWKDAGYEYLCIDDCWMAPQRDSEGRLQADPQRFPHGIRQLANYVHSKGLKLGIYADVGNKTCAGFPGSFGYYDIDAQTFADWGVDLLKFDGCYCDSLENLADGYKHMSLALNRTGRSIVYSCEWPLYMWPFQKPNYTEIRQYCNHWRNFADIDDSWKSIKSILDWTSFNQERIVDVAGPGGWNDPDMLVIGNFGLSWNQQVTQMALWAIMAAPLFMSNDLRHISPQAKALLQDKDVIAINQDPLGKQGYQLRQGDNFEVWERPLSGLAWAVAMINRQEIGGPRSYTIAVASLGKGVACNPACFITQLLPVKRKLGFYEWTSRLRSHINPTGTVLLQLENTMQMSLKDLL
HPGD block – inhibitors of human 15-hydroxyprostaglandin dehydrogenase (HPGD). AID 894. 4.3% of 150,000 active. Potency, µM, for inactives: at the highest dose activity change, negative = inhibition, most hits filed as inhibitors. P15428. purified HPGD, NADH fluorescence kinetic, PGE2 substrate; active means well fitted inhibition curve with a large enough effect, not every such curve was filed as active; inconclusive means small, poorly fitted or top-dose-only effect, or another doubt; inactive means no such curve, though single readings can be large or run the other way; further: potency means the concentration at half of the fitted maximal effect
Target sequence (P15428 whole entry, looked up): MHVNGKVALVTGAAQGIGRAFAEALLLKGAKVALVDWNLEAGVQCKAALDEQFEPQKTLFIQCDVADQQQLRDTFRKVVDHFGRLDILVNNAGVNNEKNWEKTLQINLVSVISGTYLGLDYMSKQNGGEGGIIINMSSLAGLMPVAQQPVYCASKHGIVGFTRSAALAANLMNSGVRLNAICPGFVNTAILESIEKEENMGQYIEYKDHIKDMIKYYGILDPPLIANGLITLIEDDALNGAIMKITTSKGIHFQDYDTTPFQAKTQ
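NADH formation kinetics: reaction with 30 uM PGE2 and 1 mM NAD+ (final), 20 nM enzyme, Tris-HCl pH 8 with Tween 20, after 15 min compound preincubation at room temperature. Fluorescence change, last versus first of five reads.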
ALOX12 inhib – blocks human 12-lipoxygenase activity; P18054; purified 12-hLO, xylenol orange hydroperoxide absorbance; Potency, µM (titrated, usually from 57.1 µM), for inactives: at the highest dose activity change, negative = inhibition, actives largely listed as inhibitors; 0.12% of 150,000 active; AID 1452; further: potency means the concentration at half of the fitted maximal effect; nearly all actives have a fitted effect of over 55% in size
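Lipoxygenase turnover measured by absorbance at 573 and 405 nm after Fe-XO development. Human 12hLO 150 nM, arachidonate 40 uM, pH 7.0 Hepes buffer with detergent; 15 min compound preincubation, 30 min reaction.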
PNC assembly inh – perinucleolar compartment assembly inhibition | 3.1% of 140,000 active | PC3M PTB-GFP, PNC prevalence imaging, 16 h; active compounds read low | activity change (PNC), negative = inhibition, % at 10 µM;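 active means readout at or below -70, meaning at least 70% loss of cells showing the perinucleolar compartment, a nuclear body marking cancer cells; inconclusive means readout between -30 and a set limit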;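 further: plate controls were DMSO wells for no effect and camptothecin positive control wells for full effect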
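PC3M cells stably expressing PTB-GFP, 750–1000 cells/well, treated 16 h at 37 °C with compound (23 nl of library stock), in duplicate. After paraformaldehyde fixation and Hoechst stain, imaged at 20x; PNC prevalence scored by image analysis.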
* hit, by the source's call; ? = inconclusive; . = no result given; [ ] = remark or other dose. Rows were chosen to be rich in hits. Some 10% of all compounds tested hit in one or more screens of this group. Unless noted, the call rests on the fitted dose curve; in most records, active means well fitted curve in the direction sought with a large enough effect; inconclusive means small, poorly fitted or top-dose-only effect, or another doubt; inactive means no such curve, though single readings can be large; an effect the other way counts as inactive or inconclusive. Unless noted, on the % scale 0 is the no-effect control and ±100 the full control effect.

SMILES | ALDH1A1 inh | GLA spleen mod | GLA inh pH 4.5 | HPGD block | ALOX12 inhib | PNC assembly inh
NC(=O)/C(=N\OC(=O)c1ccco1)c1nc(-c2ccc(Br)cc2)cs1 | 13µM* | -7% | 7 | 13µM* | -10% | 3
CC(C)Oc1ccc(C(=O)N2CCCc3ccccc32)cc1 | ? | 2% | -3 | 22µM* | 2% | 22
Cc1[nH]c2ccccc2c1C(=O)CN1C(=O)C(=O)N(C2CCCC2)C1=O | 2% | -7% | -2 | . | . | .
CCc1nc2sccc2c(=O)[nH]1 | 6% | 2% | 5 | . | . | .
CCN(CC)C(=O)c1sc2[nH]c(=S)n(-c3ccccc3)c(=O)c2c1C | ? | -3% | 3 | 28µM* | 0% | 88
O=C(NC(O)C(=O)c1ccccc1)c1cccs1 (configuration not stated) | ? | -6% | 4 | -8% | -3% | -3
O=C1CCC=C1C(O)c1ccc2c(c1)OCO2 (configuration not stated) | -2% | -4% | -10 | 0% | -2% | .
CC(C)c1ccc(CN2CC(C(=O)Nc3ccccc3)CC2=O)cc1 (configuration not stated) | -14% | -2% | -8 | . | . | .
Cc1cccc(Cn2c(=O)n(-c3ccc(CC(=O)NCc4ccco4)cc3)c(=O)c3sccc32)c1 | ? | -4% | 4 | -18% | 9% | ?
CCCOc1nc(N)c(C#N)c(-c2ccccc2F)c1C#N | 1µM* | -5% | -12 | -17% | 0% | 28
CCn1c(=S)sc2c(=O)n(-c3ccccc3)c(=S)[nH]c21 | ? | -1% | -5 | . | . | .
Cn1c(=O)n2n(c1=O)[C@H]1[C@H](O)[C@H]3O[C@@H]3/C(=N/OCc3ccccc3)[C@@H]1CC2 | 12%[13.5 µM] | 7%[17.5 µM] | . | . | . | .
Cc1ccc(C(=O)COC(=O)CN2C(=O)C3C4CCC(C4)C3C2=O)cc1[N+](=O)[O-] (configuration not stated) | 20µM* | -3% | -2 | . | -1% | 45
C[C@@H]1CN(Cc2nc(-c3cccs3)no2)C[C@H](C)O1 | -5% | 6% | 4 | . | . | .
COc1cccc(-n2nnc3c(=O)n(Cc4ccc(F)cc4)cnc32)c1 | 4% | 9% | 2 | 28µM* | -11% | 31
Clc1ccccc1-c1nnc2sc(-c3cccs3)nn12 | 14µM* | -6% | 0 | 28µM* | 4% | -27
CC1CC(C)CN(C(=O)c2ccc3c(=O)n(Cc4ccc5c(c4)OCO5)c(=S)[nH]c3c2)C1 (configuration not stated) | 1.4µM* | -2% | 7 | 16µM* | -18% | ?
COc1ccc(-c2nc(S(=O)(=O)c3ccccc3)c(N3CCOCC3)o2)cc1 | 22µM* | 12% | 5 | -10% | -7% | 5
O=C(O)c1cc(-c2ccc(/C=C3/SC(=S)N(Cc4ccccc4)C3=O)o2)ccc1Cl | 0.089µM* | 11% | -10 | . | . | .
O=Cc1ccc(N2CCCCCC2)cc1 | 0.056µM* | 2% | 4 | -30% | -9% | -5
Cc1cc(C)cc(N(C(=O)c2ccccn2)C(C(=O)NC2CCCCC2)c2cccs2)c1 (configuration not stated) | 6% | 4% | -20 | -2% | -9% | 50
S=C1SCN(Cc2cccnc2)CN1Cc1cccnc1 | 14µM* | 6% | -11 | . | . | .
COc1ccc(C(=O)NCC(=O)OCC(=O)NC2CCCC2)cc1 | ? | 3% | -3 | . | . | .
COc1cccc(/C(O)=C2/C(=O)C(=O)N(CCN3CCOCC3)C2c2cccnc2)c1 (configuration not stated) | 3.5µM* | -7% | -11 | -26% | -9% | -18
C1=C(c2ccccc2)Nc2ccccc2N=C1c1ccccc1 | -2% | 5% | 2 | -5% | 2% | ?
SMILES | ALDH1A1 inh | GLA spleen mod | GLA inh pH 4.5 | HPGD block | ALOX12 inhib | PNC assembly inh
COc1cccc(/C=N/Nc2ncnc(Cl)c2N)c1O | 3% | -4% | 3 | -10% | -2% | ?
COc1ccc(CC/C(C)=N\NC(N)=O)cc1 | 0% | -2% | -1 | 9% | 3% | -105*
C/C=C/c1ccc(OCCCNC)c(OC)c1 | 28µM* | 5% | 9 | -2% | -9% | -7
CC(=O)OC[C@@H]1O[C@H](C/C=N\O[C@@H](C)CN2CCCc3nc(C)c(C)cc32)C=C[C@@H]1OC(C)=O | ? | 8%[17.5 µM] | . | . | . | .
CC1CC(=O)C2=C(C1)Nc1ncnn1C2c1ccccc1 (configuration not stated) | 18µM* | 13% | 6 | -25% | -2% | -1
COc1ccc(C(=O)Nc2ccc(Cl)c(S(=O)(=O)Nc3ccccc3OC)c2)cc1 | ? | -3% | 3 | -29% | -4% | ?
NS(=O)(=O)c1ccc(NC(=O)Nc2ccccc2F)cc1 | 3%[13.5 µM] | . | . | -1% | -1%[11.4 µM] | .
CCC(CC)=NNc1ccc(S(N)(=O)=O)cc1[N+](=O)[O-] | . | 4% | -5 | . | . | .
Cc1cc(C)cc(Oc2ccccc2/C=N\O)c1 | 7% | -6% | -19 | 22µM* | -2% | ?
COc1ccc(-c2nnc3sc(C(C)N4C(=O)c5ccccc5C4=O)nn23)cc1 (configuration not stated) | -2% | 3% | 1 | 7.1µM* | -8% | -18
c1cc2c3c(cccc3c1)NC1(CCCCC1)N2 | 1% | -6% | -8 | -11% | -7% | 36
CCC(C(=O)O)C1CCC(C)C(C(C)C(O)C(C)C(=O)C(CC)C2OC3(C=CC(O)[C@@]4(CC[C@](C)(C5CC[C@@](O)(CC)C(C)O5)O4)O3)C(C)CC2C)O1 (some centres not stated) | 3% | -6% | -17 | -14% | -6% | .
COc1ccc(NC(=O)Nc2ccc(C(=O)N3CCOCC3)cc2)cc1 | 0% | 1% | -9 | ? | 0% | -27
Cc1ccc(NC(=O)c2ccc(-c3nn(C)c(=O)c4ccccc34)cc2)c(C)c1 | 8.9µM* | 4% | -1 | 13µM* | -2% | 20
Cc1cccc(C(=O)NC(=S)NNC(=O)c2ccccc2Cl)c1 | 22µM* | 7% | -4 | -3% | 0% | 32
CCOc1cc(CNCCc2c[nH]c3ccccc23)cc(Cl)c1OCC(N)=O | . | 4% | -2 | . | . | .
CCn1c(=O)n(CCOC)c(=O)c2c3c(sc21)CCCC3 | -10% | -3% | -7 | -13% | -3% | 2
O=C(NCCCN1CCOCC1)c1ccc(-n2c(=O)c(=O)[nH]c3ccccc32)cc1 | 9% | . | . | -3% | -1% | .
CCC(C(=O)NC1CCCC1)N(C(=O)Cn1nnc(-c2ccc(C)o2)n1)C(C)(C)C (configuration not stated) | ? | 7% | 1 | . | -3% | 7
N#CC1=C(N)SC(N)=C(C#N)C1Cc1ccccc1 | 8.9µM* | 3% | 3 | 11µM* | -23% | 34
